Source: PubChem (National Center for Advancing Translational Sciences (NCATS))
HPGD inh: HPGD (human) dehydrogenase inhibition. P15428. purified HPGD, NADH fluorescence kinetic, PGE2 substrate. Potency, µM, actives largely listed as inhibitors. hit rate 4.3% among 150,000. AID 894
Target sequence (P15428 whole entry, looked up): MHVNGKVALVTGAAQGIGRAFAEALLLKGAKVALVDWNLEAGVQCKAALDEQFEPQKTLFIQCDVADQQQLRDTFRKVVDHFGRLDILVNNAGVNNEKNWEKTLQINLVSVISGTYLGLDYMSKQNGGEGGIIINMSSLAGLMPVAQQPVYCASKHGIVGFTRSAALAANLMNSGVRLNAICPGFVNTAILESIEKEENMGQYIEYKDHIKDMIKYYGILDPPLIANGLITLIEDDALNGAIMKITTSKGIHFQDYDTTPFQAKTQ
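NADH formation kinetics: reaction with 30 uM PGE2 and 1 mM NAD+ (final), 20 nM enzyme, Tris-HCl pH 8 with Tween 20, after 15 min compound preincubation at room temperature. Fluorescence change, last versus first of five reads.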
CBFb RUNX1 block: blocks binding between human CBF-beta and RUNX1; Q01196+Q13951; AlphaScreen CBFb-His/RUNX1-biotin binding, biochemical; AID 1477; Potency, µM (titrated, usually from 59.8 µM), most hits filed as inhibitors; 230,000 tested, under 10 active; active = well fitted curve in the direction sought with a large enough effect; inconclusive = small, poorly fitted or top-dose-only effect, or another doubt; inactive = no such curve, though single readings can be large; an effect the other way counts as inactive or inconclusive
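Interaction loss through any mechanism counts as activity. Pre-formed complex of His-CBF-beta and biotin-RUNX1 (30 nM apiece) is incubated with compound 15 min, then with 50 ng nickel and 50 ng streptavidin beads for 90 min before AlphaScreen detection.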
JMJD2E inh: inhibitors of human JMJD2E histone demethylase | Potency, µM (highest dose often 57.1 µM), hits mostly inhibitors | hit rate 1.6% among 230,000 | JMJD2E catalytic domain, FDH-coupled NADH fluorescence (FDH is formaldehyde dehydrogenase) | AID 2147; note: nearly all actives have a fitted effect of over 50% in size
HTT aggregate: inhibitors of mutant huntingtin aggregate formation in PC12 cells; PC12 HttQ103-GFP aggregates, Acumen cytometry, 40 h; Potency, µM (doses to about 46.1 µM), most hits filed as inhibitors; hit rate 1.1% among 220,000; active = well fitted curve in the direction sought with a large enough effect; inconclusive = small, poorly fitted or top-dose-only effect, or another doubt; inactive = no such curve, though single readings can be large; an effect the other way counts as inactive or inconclusive; note: nearly all actives have a fitted effect of over 60% in size
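Compounds (qHTS titration) were added to PC12 cells expressing an ecdysone-driven HTT exon 1 Q103–GFP fusion after induction with 100 nM tebufenozide. Aggregate formation was measured as GFP objects in cell lysates.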
ALDH1A1 inh: blocks purified human ALDH1A1 activity. Purified ALDH1A1, NADH fluorescence, propionaldehyde substrate. Potency, µM (doses to about 75.3 µM), most hits filed as inhibitors. hit rate 7.3% among 220,000
Target sequence (P00352 whole entry, looked up): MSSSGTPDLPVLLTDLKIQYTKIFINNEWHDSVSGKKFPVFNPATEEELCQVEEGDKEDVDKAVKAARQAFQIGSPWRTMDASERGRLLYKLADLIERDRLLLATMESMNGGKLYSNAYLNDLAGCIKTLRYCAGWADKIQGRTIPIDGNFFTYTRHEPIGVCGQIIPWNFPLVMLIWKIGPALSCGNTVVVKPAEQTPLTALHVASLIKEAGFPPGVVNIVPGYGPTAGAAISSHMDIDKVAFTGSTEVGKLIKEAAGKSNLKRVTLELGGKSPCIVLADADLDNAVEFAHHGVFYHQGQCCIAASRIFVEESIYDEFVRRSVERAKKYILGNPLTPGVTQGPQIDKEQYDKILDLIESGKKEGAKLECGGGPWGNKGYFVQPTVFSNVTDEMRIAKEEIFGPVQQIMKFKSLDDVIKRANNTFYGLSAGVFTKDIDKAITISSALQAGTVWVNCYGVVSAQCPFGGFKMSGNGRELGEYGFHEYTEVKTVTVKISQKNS
HTT cytoprotect: cytoprotection in Huntington HTT-Q103 PC12 cell model | PC12 HTT-Q103 induced, cytoprotection, ATP luminescence, 40 h | Potency, µM (highest dose often 56.4 µM), usual class: activators | hit rate 0.14% among 230,000 | AID 1471; active = well fitted curve in the direction sought with a large enough effect; inconclusive = small, poorly fitted or top-dose-only effect, or another doubt; inactive = no such curve, though single readings can be large; an effect the other way counts as inactive or inconclusive; note: nearly all actives have a fitted effect of over 45% in size
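Compounds added alongside 100 nM tebufenozide, which induces toxic Q103 huntingtin exon 1-GFP in stable PC12 cells; surviving cells quantified by luminescent ATP measurement. Medium: phenol red-free DMEM, 5% equine and 5% calf serum.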
Large screens that a line does not name were inactive. Hits are enriched below; roughly 9.8% of the tested compounds scored in any of these assays. Unless noted, calls come from the whole dose curve; as a rule, active = well fitted inhibition curve with a large enough effect (not every such curve was filed as active); inconclusive = small, poorly fitted or top-dose-only effect, or another doubt; inactive = no such curve, though single readings can be large or run the other way.

O=C(O)CCCNc1cc(N2CCC3(CC2)OCCO3)c2noc3c2c1C(=O)c1ccccc1-3	JMJD2E inh inconclusive, ALDH1A1 inh inconclusive (no result: CBFb RUNX1 block)
C=CC(=O)N=c1sc2ccccc2n1-c1ccccc1	HTT aggregate inconclusive, ALDH1A1 inh 0.22µM (no result: HPGD inh)
COC(=O)c1cc(C(=O)OC)cc(N2C(=O)CC(Sc3nc(C)cc(C)n3)C2=O)c1 (stereo not given)	ALDH1A1 inh 13µM
O=C(CSc1nnc(-c2ccc(Cl)cc2)n1Cc1ccco1)Nc1ccc2c(c1)OCCO2	HPGD inh 25µM, ALDH1A1 inh 5µM
Cc1ccc(S(=O)(=O)N(C)C)cc1NC(=S)N1CCN(Cc2ccc3c(c2)OCO3)CC1	HTT aggregate inconclusive (no result: HPGD inh)
Cc1cc(=O)[nH]c(SCC(=O)c2ccccc2)c1C#N	HPGD inh inconclusive, ALDH1A1 inh 18µM
CCCCOc1ccc(-c2nc(=S)[nH][nH]2)cc1	HPGD inh inconclusive
O=C(NCc1ccccc1)c1ccccc1OCC(=O)N1CCCCC1	none
CCOC(=O)Cc1cc(=O)n2[nH]c(C)c(-c3ccccc3)c2n1	JMJD2E inh inconclusive
Cc1cccc(C(CC(=O)N2CCCC2)c2ccccc2)c1O (stereo not given)	HPGD inh 11µM
C/C(=N\Nc1cccc(Cl)c1)C1(C)N(O)C(C)(C)C(c2ccco2)=[N+]1[O-] (stereo not given)	none (no result: HPGD inh, ALDH1A1 inh)
O=C(CNC(=O)c1ccc(Cl)cc1)OCC(=O)N1CCCC1	none (no result: HPGD inh)
CCOC(=S)N/C(=N\S(C)(=O)=O)c1ccccc1	none (no result: HPGD inh, ALDH1A1 inh)
Cc1nn(Cc2ccc(Cl)c(Cl)c2)c(C)c1NC(=O)c1cc(CC(C)C)on1	HTT aggregate 10µM, ALDH1A1 inh inconclusive
NC1=NC(=O)/C(=C/c2cn(CCC(=O)O)nc2-c2ccc(Cl)cc2)S1	HPGD inh 13µM, JMJD2E inh inconclusive
O=C(Nc1ccc2oc(=O)ccc2c1)c1ccc(-c2cccc([N+](=O)[O-])c2)o1	ALDH1A1 inh 7.9µM (no result: HPGD inh)
CCCc1c(C)nc2ccccc2c1SCCC#N	HTT aggregate 3.2µM
Cc1cccc(C(=O)NC(=S)Nc2ccc(S(=O)(=O)N(C)c3ccccc3)cc2)c1	ALDH1A1 inh 20µM
Cc1c(Nc2cc(N3CCCCCC3)c3nonc3c2[N+](=O)[O-])c(=O)n(-c2ccccc2)n1C	HPGD inh 11µM
O=C(c1ccccc1)c1coc2ccc(O)c(Cl)c12	HPGD inh 14.1µM, ALDH1A1 inh inconclusive
CCOC(=O)c1cccc(NC(=O)CSc2nc3cccnc3n2C)c1	none
CCn1c(N)c(C(=O)NCCOC)sc1=S	HPGD inh inconclusive, ALDH1A1 inh 25µM
CC(=O)c1ccc(NC(=S)NCCc2cccc(Cl)c2)cc1	none (no result: HPGD inh)
Cc1ccc(OCCCCn2cnc3ccccc32)c(C)c1	JMJD2E inh inconclusive, HTT aggregate 3.2µM, ALDH1A1 inh inconclusive
Cc1ccc(C(=O)N2CCn3c(C)ccc3C2C)cc1 (stereo not given)	JMJD2E inh inconclusive, ALDH1A1 inh inconclusive (no result: HPGD inh)
Cn1c(CCC(=O)OCC(=O)NCc2ccc3c(c2)OCO3)nc(=O)c2ccccc21	none (no result: HPGD inh)
COc1ccc(-c2nn(CCC(=O)O)cc2/C=C2\SC(N)=NC2=O)cc1	HPGD inh 11µM, CBFb RUNX1 block inconclusive
Cc1ccc(-n2c(=S)[nH]c3c(oc4ccccc43)c2=O)cc1	none (no result: HPGD inh)
O=C(COC(=O)CNC(=O)c1ccco1)Nc1ccccc1OC(F)F	none (no result: HPGD inh)
N#Cc1ccc(/C=C/C(=O)c2ccccc2)cc1	ALDH1A1 inh 8.91µM (no result: HPGD inh)
S=c1[nH]nc(Cc2cccc3ccccc23)o1	HPGD inh inconclusive, JMJD2E inh inconclusive, ALDH1A1 inh 10µM
Cc1cc(C2CCCCC2)n(O)c(=O)c1	JMJD2E inh 10µM
O=C(c1c[nH]c(C(=O)N2CCN(Cc3ccccc3)CC2)c1)C1CCCCC1	ALDH1A1 inh 7.9µM (no result: HPGD inh)
COCCn1c(SCC(=O)c2ccc(Cl)cc2)nnc1C(C)C	HPGD inh inconclusive, JMJD2E inh inconclusive, ALDH1A1 inh 9.5µM
Cc1ccc(N(CC(O)COCc2ccco2)S(=O)(=O)c2ccc(C)cc2)cc1 (stereo not given)	HTT aggregate inconclusive, ALDH1A1 inh 3.2µM
Cc1ccc(C)c(Nc2ncccc2C(=O)NCc2cccs2)c1	HPGD inh 25.1µM
NC(=O)C1CCCN(S(=O)(=O)c2ccc(Br)cc2)C1 (stereo not given)	none
COc1ccnc(CSC(N)=Nc2ccccc2C(F)(F)F)c1	none (no result: HTT cytoprotect)
COc1ccc(CCNC(=O)CSc2n[nH]c(C)c2[N+](=O)[O-])cc1OC	ALDH1A1 inh 28µM, HTT cytoprotect inconclusive (no result: HPGD inh)
CC1CCCCC1NC(=O)CCCn1c(=S)[nH]c2ccccc2c1=O (stereo not given)	none (no result: HPGD inh)
O=S(=O)(CCc1nc2ccccc2o1)c1ccc2ccccc2c1	none
CN1C(=O)C2(c3ccccc31)C1CCCC=C1C(C#N)=C(N)C2(C#N)C#N (stereo not given)	ALDH1A1 inh inconclusive, HTT cytoprotect 20µM (no result: HTT aggregate)
CC(C)(C)c1ccc(C(=O)CSc2nc3ccccc3c(=O)[nH]2)cc1	HTT aggregate inconclusive, ALDH1A1 inh inconclusive
CCOC(C)(C)C	none (no result: JMJD2E inh, HTT aggregate)
COC(=O)c1cc(=O)n2c(sc3ccccc32)c1C#N	JMJD2E inh inconclusive, ALDH1A1 inh inconclusive (no result: HPGD inh)
COc1ccc(N2C(=O)[C@@H]3[C@H](C2=O)[C@H]2C=CC=NN2[C@@H]3C(=O)Nc2ccc(Cl)cc2)cc1	JMJD2E inh inconclusive (no result: HPGD inh, ALDH1A1 inh)
COC(=O)C1=C(C)NC2=C(C(=O)CCC2)C1c1cccs1 (stereo not given)	JMJD2E inh inconclusive
NC(=O)c1sc(=S)n(-c2ccc(Br)cc2)c1N	none
COc1ccccc1-c1cc(C(=O)NC(C)C)no1	HPGD inh inconclusive, JMJD2E inh inconclusive, ALDH1A1 inh inconclusive
CCOC(=O)c1c(NC(=O)CN2CCOCC2)sc2c1CC(C)(C)OC2	JMJD2E inh inconclusive, ALDH1A1 inh 14µM
Cc1cc(C(=O)N/N=C/C=C/c2ccccc2[N+](=O)[O-])c(C)o1	ALDH1A1 inh 5.6µM (no result: HPGD inh)
O=C(Nc1nc2ccc(Oc3ccccc3)cc2s1)c1cc([N+](=O)[O-])ccc1N1CCOCC1	HPGD inh inconclusive, HTT aggregate inconclusive
Cc1cc(-c2n[nH]c(=S)n2/N=C/c2ccc(C)o2)n[nH]1	none (no result: HPGD inh, ALDH1A1 inh)
CCc1nn(CC(=O)Nc2ccc(Br)c(C)c2)c(=N)s1	ALDH1A1 inh 11.2µM (no result: HPGD inh)
O=C(O)c1ccc(N=Cc2nc(-c3ccco3)oc2O)cc1	none (no result: HPGD inh)
CCn1c(=O)c2c(cnn2C)c2ccccc21	HPGD inh 32µM, HTT aggregate 8.9µM
O=c1c2c(nc3c(-c4cccc(Br)c4)c[nH]n13)CCCC2	HPGD inh inconclusive, HTT aggregate 3.5µM
